An excerpt weighted towards active compounds, which were near 5.7% of everything screened.
ssDAF12 agonist: activators of S. stercoralis DAF-12 nuclear receptor; HEK293 ssDAF-12/GRIP1 lit1-tk-luc reporter, luminescence; % of 3 µM dafachronic acid response; activation, % at 6.8 µM; 1% of 370,000 active;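 active = activation above the mean over all tested compounds plus 3 SD, cut at about 0.9% in these data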;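 also: 0% = DMSO-only wells and 100% = 3 µM delta7-dafachronic acid wells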
DAX1 inh-1: DAX1 (NR0B1) inhibition, primary screen. inhibition, % at 6.8 µM. HEK293T StAR-luciferase reporter, SF-1/DAX-1 repression relief. 1.1% of 370,000 active;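 active = inhibition above the mean over all tested compounds plus 3 SD, cut at about 3.6% in these data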;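 also: 0% = DAX-1 cells with DMSO and 100% = cells lacking DAX-1 with DMSO; higher inhibition means more luminescence from relief of DAX-1 repression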
DAX1 inh-2: inhibits human nuclear receptor DAX1; P51843; HEK293 Gal4-DAX1 luciferase reporter, luminescence; inhibition, % at 6.75 µM; 0.99% of 340,000 active;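 active = inhibition above the mean over all tested compounds plus 3 SD, cut at about 4.2% in these data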;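 also: 0% = DAX1-transfected cells with DMSO and 100% = empty-vector control cells with DMSO; inhibition shows as a rise in luminescence from relieved DAX1 repression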
Target sequence (P51843 207-470 limits assumed): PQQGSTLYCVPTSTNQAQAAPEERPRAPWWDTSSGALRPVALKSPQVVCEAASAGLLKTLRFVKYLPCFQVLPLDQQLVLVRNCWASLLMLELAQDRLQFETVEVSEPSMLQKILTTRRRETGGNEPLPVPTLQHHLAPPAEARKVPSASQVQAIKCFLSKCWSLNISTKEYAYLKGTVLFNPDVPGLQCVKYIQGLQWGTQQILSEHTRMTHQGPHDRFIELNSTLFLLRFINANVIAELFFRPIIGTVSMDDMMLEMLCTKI
AHR act: activators of human aryl hydrocarbon receptor; P35869; AHR-responsive luciferase reporter cells, luminescence; activation, % at 5 µM; 2.5% of 320,000 active; in the data active = activation above about 47%;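 also: 0% = vehicle wells and 100% = reference agonist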
hgDAF12 agonist: hgDAF-12 agonism, primary luciferase screen; AID 687014; activation, % at 6.8 µM; HEK293 GAL4-hgDAF12 UAS-luciferase reporter, agonist luminescence; normalized to butyrate control; 1.8% of 370,000 active;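 active = activation above a cutoff set at the mean of all screened compounds plus 3 SD, cut at about 10% in these data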;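 also: 0% = DMSO wells and 100% = sodium butyrate wells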
hcDAF12 agonist: H. contortus DAF-12 activation, primary screen | HEK293 hcDAF-12 lit1-tk-luc reporter, luminescence; 0% DMSO, 100% Δ7-dafachronic acid | activation, % at 6.8 µM | 1.4% of 370,000 active;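 active = activation above the mean of all tested compounds plus 3 SD, cut at about 5.5% in these data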;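 also: 100% = response to 3 µM Δ7-dafachronic acid high control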
AHR act confirm: human AHR activation, confirmation. shares compounds with AHR act. human cells, AHR-responsive luciferase reporter, luminescence. activation, % at 9 µM. 87% of 2,300 active; in the data active = activation above about 49%;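 also: HepG2 hepatoma cells carrying a DRE-driven firefly luciferase reporter; 0% = vehicle wells and 100% = reference agonist wells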
PXR act counter: counter-screen for AHR activators: human PXR activators | shares compounds with AHR act | activation, % at 11.6 µM | 88% of 2,300 active | cell-based PXR reporter, luciferase luminescence; in the data active = activation above about 11%;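 also: human hepatoma DPX-2 cells expressing full-length human PXR; 0% = DMSO and 100% = reference agonist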
* marks the source's active call; other numbers are inactive results; . = not tested or not shown.

SMILES | ssDAF12 agonist | DAX1 inh-1 | DAX1 inh-2 | AHR act | hgDAF12 agonist | hcDAF12 agonist | AHR act confirm | PXR act counter
COc1ccc(CNC(=O)c2ccccc2NC(=O)C2=C(C)OCCS2)cc1 | -1.4 | -2.1 | 0.1 | . | -0.5 | 0.0 | . | .
C[C@@H]1CN([C@H](C)CO)C(=O)c2cc(Br)cnc2O[C@@H]1CN(C)C(=O)Nc1ccccc1 | -1.2 | -0.5 | 1.0 | . | 0.5 | -0.7 | . | .
COc1cccc(C(=O)NC2=NCCS2)c1 | 0.8 | 3.0 | 1.9 | 132.7* | 10.6* | 4.9 | 55.2* | 13.1*
CC(=O)N1CC(C(=O)Nc2ccc3c(c2)OCO3)Oc2ccccc21 (stereo not drawn) | -1.0 | -0.3 | 0.5 | 101.8* | 0.1 | -0.1 | 121.0* | 34.4*
Nc1ncnc2c(C3OC(CO)C(O)C3O)c[nH]c12 (stereo not drawn) | -2.4 | -6.8 | -6.3 | . | -15.5 | -4.8 | . | .
COc1ccc(OC)c(/C=C/c2ccnc3ccccc23)c1 | -0.9 | -4.6 | -3.3 | . | 5.4 | -0.3 | . | .
N/C(=N\c1nc2ccccc2o1)NC(=O)c1ccccc1Br | -0.5 | 0.9 | 3.2 | 95.3* | 2.6 | 0.7 | 42.8 | 28.1*
COc1cc(C(N)=O)ccc1OCc1ccccc1 | -0.8 | 0.8 | 0.5 | 10.6 | 6.0 | 2.8 | . | .
O=c1cc(-c2ccccc2[N+](=O)[O-])oc2ccccc12 | -1.8 | -0.2 | 0.8 | 8.9 | -1.6 | -1.6 | . | .
CC1(C)CC(=O)c2sc(N3CCCCC3)nc2C1 | -0.1 | 0.9 | 2.5 | 4.2 | 4.3 | 1.0 | . | .
CN(CC(=O)Nc1ccccc1Br)C(=O)Cn1[nH]c(=O)c2ccccc2c1=O | -0.8 | 0.5 | 0.2 | -0.6 | 0.7 | -2.2 | . | .
Cc1cccc2cc(C#N)c(NCCCn3ccnc3)nc12 | -1.2 | 0.6 | -0.3 | 92.2* | 0.6 | -1.9 | 67.4* | 33.3*
CC/C=C(\NC(C)=O)c1ccccc1 | -1.1 | 0.1 | -0.5 | -2.2 | 1.1 | 1.2 | . | .
O=C(Nc1nnc(C(F)(F)F)s1)C1COc2ccccc2O1 (stereo not drawn) | -1.1 | 0.1 | 0.5 | 4.2 | 2.3 | 0.1 | . | .
CC(C)CCNc1nc(N)c([N+](=O)[O-])c(N2CCCCCC2)n1 | -2.1 | -0.9 | -3.6 | 5.3 | -7.3 | -5.1 | . | .
O=C(CSc1nnc(-c2ccc(Cl)cc2)n1Cc1ccco1)Nc1cccc2ccccc12 | -1.3 | -1.7 | . | . | -0.1 | 0.7 | . | .
CC1(C(=O)NCCN2CCOCC2)C=CC2(CCCCC2)N1C(=O)c1ccccc1 (stereo not drawn) | -0.7 | 0.5 | 0.6 | 2.1 | 4.2 | 1.1 | . | .
Cc1cc([N+](=O)[O-])ccc1N(C)C | -0.8 | 0.7 | -0.6 | 3.2 | -1.4 | -0.1 | . | .
CCOC(=O)c1ccc(N(CCC2CO2)S(=O)(=O)c2ccc(C)cc2)cc1 (stereo not drawn) | -0.8 | -1.3 | -0.2 | . | 1.9 | -0.3 | . | .
Cn1c(COc2ccccc2)nnc1SCCC(=O)Nc1ccccc1 | -1.2 | -1.1 | -0.9 | 0.6 | -1.9 | -2.5 | . | .
COc1ccccc1NC(=O)Nc1cccnc1 | -1.3 | -0.6 | -0.5 | 122.2* | -0.5 | 0.7 | 93.2* | .
CCCNC(=O)c1cc(C2CCCN(C(=O)c3ccccc3)C2)on1 (stereo not drawn) | -0.8 | -1.1 | . | . | 1.6 | -1.9 | . | .
O=C(Oc1cccc(-c2cnc3ccccc3n2)c1)c1ccco1 | 0.7 | 2.2 | 3.3 | 99.2* | 10.3 | 6.5* | 43.6 | 8.9
COc1ccccc1-n1cc(-c2ccccc2)[nH]c1=S | -0.2 | 0.6 | -0.2 | 102.3* | 0.4 | 2.9 | 105.7* | 48.5*
COc1ccccc1C(=O)NCC(=O)N/N=C/c1cn[nH]c1-c1ccccc1 | -0.3 | -0.9 | -1.9 | 155.7* | -3.6 | 1.3 | 111.3* | 12.0*
Fc1ccc(/C=N/NC(=S)Nc2ccc(Cl)cc2Cl)cc1 | -1.3 | 0.0 | -0.5 | 84.0* | 0.9 | -0.4 | 107.2* | 7.2
O/N=C/c1cc(Cl)ccc1OCc1ccccc1Cl | -1.1 | -0.3 | -0.6 | 106.4* | -0.2 | 0.0 | 102.9* | 14.9*

Compound activity (PubChem)
